Results on 15 compounds are retold here after PubChem BioAssay.

Molecules are shown by their SMILES. “And” between values parts separate entries of the source, which are not always exact repeats. Equal entries are not always repeated. Inconclusive results are not listed. The source made the active and inactive calls. Unless noted, the limit is not given here; nearly all actives have AC50 up to about 26 µM.

Test [1] in a line: viability loss in pontine glioma line – cell-based, SU-DIPG-XVII, MIPE5.0, CellTiter-Glo, qHTS, dose response (AID 1347060).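 As to AC50: cells exposed to compound for 48 hours before viability readout.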 Particulars: CellTiter-Glo ATP luminescence. On the technique in general: In ATP-based viability assays light output follows the ATP content of the culture.
Test [2] can be described thus: viability loss in pontine glioma line – cell-based, SU-DIPG-XXV, MIPE5.0, CellTiter-Glo, qHTS, dose response (AID 1347065).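 Also: cells exposed to compound for 48 hours before ATP readout.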 As to conditions: CellTiter-Glo ATP luminescence.
Test [3] is described as follows: liver-stage malaria parasite load reduction – cell-based, known kinase inhibitor set, luminescence, hepatoma host viability (AID 624392; call rule not given here;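 also: infected cells incubated roughly two days before readout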). As to conditions: Plasmodium liver stage in hepatoma cells, luciferase luminescence, concentration not given here; liver cell % of control: measured here: host liver cell viability; parasite % of control: stronger effect = lower value.
Test [4] is described as follows: growth inhibition, single agent or in combination, cell-based, chromothripsis tumors, cisplatin or BGB combos (AID 1671449; in the data active = inhibition above about 80%;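 also: cells exposed for 96 hours; 0% = vehicle DMSO and 100% = killing by high DMSO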). As to conditions: LFS_MB_P medulloblastoma cells.
Test [5] is described as follows: growth inhibition, single agent and combos, cell-based, chromothripsis tumors, cisplatin or BGB combos (AID 1671450; in the data active = inhibition above about 80%;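 also: cells exposed to compound for four days; 0% = vehicle DMSO and 100% = cell killing by high DMSO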). As to conditions: HDN33 neuroblastoma cells, stronger effect = higher value.
The nature of test [6]: growth inhibition, single agents and combos, LFS_MB_1R, cell-based, cisplatin or BGB combos, synergistic combos for chromothripsis tumors (AID 1671452; in the data active = inhibition above about 80%;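 also: cells exposed for 96 hours before readout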). As to conditions: LFS_MB_1R medulloblastoma cells, stronger effect = higher value.
The nature of test [7]: growth inhibition, single agents and combos, HTB85, cell-based, BGB or cisplatin IC20 combos, synergistic combos for chromothripsis tumors (AID 1671453; in the data active = inhibition above about 80%;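 also: cells exposed for 96 hours before readout; 0% = vehicle DMSO and 100% = high DMSO killing control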). As to conditions: HTB85 osteosarcoma cells, drug combinations, stronger effect = higher value.
A short description of test [8]: growth inhibition, single agents and combos, CRL2098, cell-based, BGB or cisplatin IC20 combos, synergistic combos for chromothripsis tumors (AID 1671454; in the data active = inhibition above about 80%;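 also: cells exposed for 96 h before readout; 0% = vehicle DMSO and 100% = killing by high DMSO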). Particulars: CRL2098 osteosarcoma cells, drug combinations, stronger effect = higher value.
Test [9] in a line: growth inhibition, single agents and combos, HD-MB03, cell-based, BGB or cisplatin IC20 combos, synergistic combos for chromothripsis tumors (AID 1671455; in the data active = inhibition above about 83%;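 also: 0% = vehicle DMSO and 100% = high DMSO as cytotoxic control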). Particulars: HD-MB03 medulloblastoma cells, stronger effect = higher value.
Test [10] can be described thus: growth inhibition, single agents and combos, UWB1.289, cell-based, BGB or cisplatin combos, synergistic combos for chromothripsis tumors (AID 1671456; in the data active = inhibition above about 80%;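 also: cells exposed to compound for four days; 0% = vehicle DMSO and 100% = killing by high DMSO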). As to conditions: UWB1.289 ovarian carcinoma cells, stronger effect = higher value.
A short description of test [11]: growth inhibition, single agents and combos, LFS_MB_2R, cell-based, cisplatin combos, synergistic combos for chromothripsis tumors (AID 1671457; in the data active = inhibition above about 80%;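 also: cells exposed to compound for four days before readout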). As to conditions: LFS_MB_2R medulloblastoma cells, stronger effect = higher value.
Test [12] can be described thus: growth inhibition, MDA-MB-436, cell-based, BGB or cisplatin combos, synergistic combos for chromothripsis tumors (AID 1671458; call rule not given here;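 also: cells exposed for 96 hours; 0% = vehicle DMSO and 100% = killing by high DMSO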). As to conditions: MDA-MB-436 breast carcinoma growth inhibition, drug combinations, stronger effect = higher value.
Test [13] can be described thus: UWB1.289_BRCA1 ovarian cancer growth, cell-based, BGB or cisplatin combinations (AID 1671459; in the data active = inhibition above about 80%). Particulars: UWB1.289 BRCA1 ovarian carcinoma, drug combinations, stronger effect = higher value.
A short description of test [14]: drug combination toxicity in non-malignant astrocytes – cell-based, BGB or cisplatin IC20 combos, cytotoxicity control for chromothriptic childhood tumor combination screen (AID 1671460; in the data active = inhibition above about 80%;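 also: cells exposed to compounds for 96 hours before viability readout; 0% = vehicle and 100% = killing control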). As to conditions: Human astrocytes, viability inhibition, drug combinations, at 0.5 µM, stronger effect = higher value.
Test [15] can be described thus: BT084 cell growth, single and combined drugs, ICGC_MB145, cisplatin and BGB IC40 combos (AID 1671461; in the data active = inhibition above about 80%;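 also: cells exposed to drugs for 96 hours; 0% = vehicle DMSO and 100% = high DMSO full killing control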). As to conditions: BT084 medulloblastoma cells, drug combinations, stronger effect = higher value.
Test [16] is described as follows: RCMB18 cell growth, single agent and combined, cisplatin and BGB IC40 combos (AID 1671462; in the data active = inhibition above about 80%;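 also: cells exposed to compound for four days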). Particulars: RCMB18 medulloblastoma cells, stronger effect = higher value.
A short description of test [17]: CRL1545 cell growth, single agent and combined, cisplatin and BGB IC20 combos (AID 1671464; in the data active = inhibition above about 80%;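 also: cells exposed to compound for 96 hours before readout; 0% = vehicle DMSO and 100% = high DMSO killing control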). As to conditions: CRL1545 osteosarcoma cells, stronger effect = higher value.
The mark [18] stands for this setting: measured here: combination with BGB IC40, at 0.05 µM.
The mark [19] stands for this setting: measured here: with BGB IC20 combination, at 0.5 µM.
Where [20] appears, read: measured here: with cisplatin IC20 combination, at 0.5 µM.
The mark [21] stands for this setting: measured here: combination with cisplatin, at 0.5 µM.
Where [22] appears, read: measured here: combination with cisplatin, at 5 µM.

In the case of `COC1CCC(C(=O)c2ccc3nc4c(cc3c2)CCCO4)CC1` (configuration not stated), the result in [1] and in test [2] was inactive.
Consider `O=C(O)C1CCCN(CCC=C(c2ccccc2)c2ccccc2)C1` (configuration not stated), for which the compound was classed as inactive in test [1].
Take `CC[C@H](NC(C)C)[C@H](O)c1ccc(O)c2[nH]c(=O)ccc12`: the call in test [1] and in test [2] was inactive.
The term AC50 denotes the midpoint of the concentration-response curve, whichever way the signal moves. As for `O=Nc1c(-c2c(O)[nH]c3cc(Br)ccc23)[nH]c2ccccc12`, the figures for the concentration at half-maximal activity (AC50) in [1] and in test [2] were 8.33 µM (active) and 7.42 µM (active), respectively.
With `CS(=O)c1ccc(-c2nc(-c3ccc(F)cc3)c(-c3ccncc3)[nH]2)cc1` (configuration not stated), in test [3], the liver cell % of control was 87.6% and 90.6% and 97.1%; the parasite % of control was 20.8% (inactive) and 18.7% (inactive) and 25.5% (inactive). In test [1], the compound was called inactive.
For the compound `CC(Oc1ccc(O)cc1)(P(=O)(O)O)P(=O)(O)O`, the outcome in test [1] was inactive.
With `COc1cc(OC)c(NC(=O)Nc2cc(C)on2)cc1Cl`, the outcome in test [1] and in [2] was inactive.
In the case of `Cc1[nH]c(/C=C2\C(=O)Nc3ccccc32)c(C)c1CCC(=O)O`, the AC50 in test [1] is 16.6 µM (active).
Regarding `Nc1ncnc2nc(-c3ccc(N4CCOCC4)nc3)cc(-c3cccc(Br)c3)c12`, the call in test [1] was inactive.
As to `N#Cc1c(O)c2c(-c3ccc(-c4ccccc4O)cc3)csc2[nH]c1=O`, the result in test [1] and in test [2] was inactive.
Consider `CCN(CC)CCCC(C)Nc1nc(C)cc(Nc2ccc3nc(C)cc(N)c3c2)n1` (configuration not stated), for which, in test [1], the call was inactive.
Still for that read-out and setting: the same measure for `CCOc1cc(C(=O)Nc2ccc(Cl)c(-c3nc4ccccc4[nH]3)c2)cc(OCC)c1OCC`: “inactive”.
The same measure, in the same setting: the same measure for `O=C1NC(=O)C(c2ccccc2[N+](=O)[O-])=C1Nc1ccc(O)c(Cl)c1`: “inactive”.
In general, inhibition refers to the relative decrease from the control value, in per cent. Regarding `CCc1c2c(nc3ccc(O)cc13)-c1cc3c(c(=O)n1C2)COC(=O)[C@]3(O)CC`, the AC50 in test [1] was 0.00833 µM (active). The inhibition in [4] (at 0.5 µM, stronger effect = higher value) is -26% (inactive); in [4] (measured here: combination with BGB IC20, at 0.005 µM), -6.89%; in test [4] (measured here: combination with BGB IC40, at 0.005 µM) it was -27.9%; in test [4] (setting [18]), -20.9%; in test [4] (measured here: combination with cisplatin, at 0.5 µM, stronger effect = higher value), -58.2%; in test [4] (measured here: combination with cisplatin, at 5 µM, stronger effect = higher value), 87.9%. Further, the inhibition was 98.3% in test [5] (BGB combo, at 5 µM); 84.1% (active) in [5] (at 0.5 µM); 98.4% in test [5] (cisplatin combo, at 5 µM); 83% in [5] (setting [19]); 82.2% in [5] (setting [20]); 96.3% in test [5] (single agent, at 5 µM). Further, the inhibition in test [6] (at 0.5 µM) is 74.1% (inactive); in test [6] (setting [18]), -7.58%; in test [6] (setting [21]), 77.6%; in test [6] (setting [22]), 86.6%; in test [7] (at 0.5 µM), 98.3% (active); in [7] (measured here: with BGB IC20, at 0.5 µM) it was 96.1%. In addition, the inhibition in [7] (measured here: with BGB IC20, at 5 µM) was 98.1%; in [7] (measured here: with cisplatin IC20, at 0.5 µM), 99.1%; in [7] (measured here: with cisplatin IC20, at 5 µM) it was 99.5%; in test [7] (single agent, at 5 µM), 99.6%; in [8] (at 0.5 µM), 57.3% (inactive); in test [8] (measured here: combination with BGB at IC20, at 0.5 µM) it was 88.7%. For the same compound, the inhibition is 37.4% in test [8] (measured here: combination with cisplatin at IC20, at 0.5 µM); 99.5% (active) in [9] (at 0.5 µM); 99.5% in [9] (measured here: combo with BGB at IC20, at 0.5 µM); 99.6% in test [9] (measured here: combo with cisplatin at IC20, at 0.5 µM); 74.5% (inactive) in test [10] (at 0.5 µM); 31% in [10] (measured here: inhibition with BGB combination, at 0.05 µM). Further, the inhibition was 49.3% in test [10] (measured here: inhibition with cisplatin combination, at 0.05 µM); 13.2% (inactive) in test [11] (at 0.5 µM); 48.9% in test [11] (setting [21]); 61.9% in test [11] (setting [22]); 72.1% (inactive) in test [12] (at 0.5 µM); 67% in test [12] (measured here: BGB combination, at 0.5 µM). Also, the inhibition is 73.3% in [12] (measured here: BGB combination, at 5 µM); 71.2% in test [12] (measured here: cisplatin combination, at 0.5 µM); 84.4% in test [12] (measured here: cisplatin combination, at 5 µM); 102% in [13] (BGB combination, concentration series, at 5 µM); 81.6% (active) in test [13] (at 0.5 µM); 105% in test [13] (cisplatin combination, concentration series, at 5 µM). Also, the inhibition in [14] is 90.1% (active); in test [14] (measured here: combo with BGB IC20) it was 94.5%; in test [14] (measured here: combo with cisplatin IC20), 87%; in test [15] (at 0.5 µM), 5.49% (inactive); in test [15] (cisplatin combination, at 0.5 µM), 45.3%; in test [15] (cisplatin combination, at 5 µM), 33.9%. Moreover, the inhibition is -2.99% in test [15] (measured here: BGB IC40 combination 0.05 uM, at 0.05 µM); 52.7% in test [15] (single agent, at 5 µM); 30.1% (inactive) in [16] (at 0.5 µM); 67.1% in test [16] (cisplatin combo, at 5 µM); -24.6% in test [16] (measured here: BGB IC40 combination, at 0.05 µM); 61.9% in test [16] (setting [21]). For the same compound, the inhibition is 62.2% in [16] (single agent, at 5 µM); 93.7% (active) in test [17] (at 0.5 µM); 98.1% in test [17] (setting [19]); 91.2% in test [17] (setting [20]); 16.8% in test [17] (single agent, at 0.05 µM); 99.8% in [17] (single agent, at 5 µM).
With `COc1nccc(-c2c(-c3ccc(F)cc3)ncn2C2CCC(O)CC2)n1` (configuration not stated), the compound was classed as inactive in [1].
